High-throughput results as filed in PubChem BioAssay.
HP1b chromo inh = HTS for Inhibitors of HP1-beta Chromodomain Interactions with Methylated Histone Tails; Chromobox protein homolog 1 (Homo sapiens), P83916; AlphaScreen HP1-beta / biotin-H3K9me3 peptide binding; Potency, µM (top dose mostly 114 µM), without a hit: top-dose activity change, negative = inhibition, hits mostly inhibitors; 0.56% of 390,000 active; AID 540317, 2011; also: potency is read from the fitted curve at half-maximal effect; nearly all actives have a fitted effect of over 70% in size
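AlphaScreen: HP1-beta (50 nM) preformed 30 min with biotin-H3(1-18)K9me3 peptide (50 nM) in PBS pH 7.4, 0.01% Tween-20. Compound added for 30 min at RT, then streptavidin donor/nickel chelate acceptor beads (10 ug/mL) for 30 min.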
JMJD2A Tudor = qHTS Assay for Inhibitors of JMJD2A-Tudor Domain; Lysine-specific demethylase 4A (Homo sapiens), O75164; 4.4% of 390,000 active; Potency, µM (titrated, usually from 114 µM), without a hit: at the top dose activity change, negative = inhibition, actives largely listed as inhibitors; AlphaScreen JMJD2A-Tudor / H3K4me3 peptide binding; also: potency is read from the fitted curve at half-maximal effect; % is scaled to controls: 0 for no effect and ±100 for the full control effect; nearly all actives have a fitted effect of over 50% in size
Target sequence (O75164 whole entry, looked up, the tested form may be a part): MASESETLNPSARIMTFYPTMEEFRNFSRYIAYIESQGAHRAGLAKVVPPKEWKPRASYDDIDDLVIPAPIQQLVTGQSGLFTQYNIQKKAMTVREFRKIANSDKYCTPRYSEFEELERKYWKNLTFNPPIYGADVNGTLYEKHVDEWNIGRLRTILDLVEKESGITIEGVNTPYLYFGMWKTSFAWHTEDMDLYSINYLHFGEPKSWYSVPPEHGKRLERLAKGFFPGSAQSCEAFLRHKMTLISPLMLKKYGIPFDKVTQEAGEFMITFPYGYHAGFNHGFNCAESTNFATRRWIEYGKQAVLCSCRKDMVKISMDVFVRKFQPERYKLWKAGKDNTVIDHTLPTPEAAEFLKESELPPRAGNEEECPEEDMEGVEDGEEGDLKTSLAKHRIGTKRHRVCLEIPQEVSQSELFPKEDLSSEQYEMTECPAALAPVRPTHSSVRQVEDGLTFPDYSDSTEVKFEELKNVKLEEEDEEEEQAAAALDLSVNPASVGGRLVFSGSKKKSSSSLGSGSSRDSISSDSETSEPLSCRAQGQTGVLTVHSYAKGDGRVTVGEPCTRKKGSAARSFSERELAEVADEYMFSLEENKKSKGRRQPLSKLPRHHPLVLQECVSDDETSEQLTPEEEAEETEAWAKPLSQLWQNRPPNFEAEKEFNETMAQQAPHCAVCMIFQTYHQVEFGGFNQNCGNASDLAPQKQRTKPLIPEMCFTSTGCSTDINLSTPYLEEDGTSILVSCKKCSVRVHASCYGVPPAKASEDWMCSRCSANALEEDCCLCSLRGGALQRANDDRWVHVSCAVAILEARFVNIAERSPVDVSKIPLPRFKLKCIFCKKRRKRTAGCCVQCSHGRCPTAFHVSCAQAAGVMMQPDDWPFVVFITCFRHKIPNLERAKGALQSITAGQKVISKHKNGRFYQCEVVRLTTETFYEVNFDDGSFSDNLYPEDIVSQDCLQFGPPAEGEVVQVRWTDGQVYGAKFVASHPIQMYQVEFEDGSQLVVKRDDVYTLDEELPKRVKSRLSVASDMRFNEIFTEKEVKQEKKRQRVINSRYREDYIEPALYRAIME
CtBP-E1A inh = qHTS Assay for Inhibitors of the CtBP/E1A Interaction; AlphaScreen GST-E1A/His-CtBP binding, 1536-well; hits give low values; activity change, % (concentration not given with the values); AID 651724, 2012; 0.49% of 340,000 active; in the data active = activity change below about -65%; inconclusive = mostly about -30% to -63%; also: % is scaled to controls: 0 for no effect and ±100 for the full control effect
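GST-E1A and His-tagged CtBP (125 nM each as 5X stock) were preincubated with pin-transferred compound for 2 h at 37 °C in the dark, then glutathione donor and nickel acceptor beads were added for 1 h before AlphaScreen reading.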
BAZ2B inh = qHTS Assay for Inhibitors of BAZ2B | Bromodomain adjacent to zinc finger domain protein 2B (Homo sapiens), Q9UIF8 | AlphaScreen BAZ2B-H3K14Ac peptide displacement | Potency, µM (highest dose often 114 µM), without a hit: at the highest dose activity change, negative = inhibition, most hits filed as inhibitors | 4.4% of 360,000 active | AID 504333, 2011; also: potency is read from the fitted curve at half-maximal effect; % is scaled to controls: 0 for no effect and ±100 for the full control effect; nearly all actives have a fitted effect of over 60% in size
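BAZ2B (50 nM) with biotin-H3(5-23)K14Ac peptide (50 nM) in PBS pH 7.4, 0.01% Tween-20, preformed 30 min, then compound 30 min at room temperature; top concentration 110uM. AlphaScreen streptavidin donor/nickel chelate acceptor beads (10 ug/mL final), 20 min dark, signal read.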
G9a inh = qHTS Assay for Inhibitors of Histone Lysine Methyltransferase G9a | Histone-lysine N-methyltransferase EHMT2 (Homo sapiens), Q96KQ7 | G9a H3K9 monomethylation, AlphaScreen, 2 h | Potency, µM (series often up to 102 µM), without a hit: at the highest dose activity, negative = inhibition, most hits filed as inhibitors | 8.8% of 350,000 active; also: potency is read from the fitted curve at half-maximal effect; % is scaled to controls: 0 for no effect and ±100 for the full control effect; nearly all actives have a fitted effect of over 75% in size
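AlphaScreen detection with an anti-monomethyl H3K9 antibody quantified product after a 2 h room-temperature reaction containing 500 nM biotinylated H3K9 peptide, 20 µM SAM and 20 nM enzyme, which had been preincubated 15 min with compound.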
Six1-Eya2 blk = qHTS Assay for Inhibitors of the Six1/Eya2 Interaction; AlphaScreen GST-Six1/His-Eya2 binding, biochemical; hits give low values; activity change, % (test concentration not listed); 0.56% of 360,000 active; AID 651725, 2012; in the data active = activity change below about -65%; inconclusive = mostly about -30% to -63%; also: % is scaled to controls: 0 for no effect and ±100 for the full control effect
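AlphaScreen with GST-Six1 and His-Eya2 (5X mix: 250 nM and 500 nM), glutathione donor and nickel acceptor beads; buffer 50 mM Tris pH 8.0, 300 mM NaCl, 1 mM TCEP; 1 h at 37 C in the dark.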
Numbers without * were called inactive; ? = inconclusive; nt = not tested or not shown; [ ] = remark or other dose. An excerpt weighted towards active compounds, which were near 10% of everything screened. Unless noted, calls follow the shape of the dose curve; as a rule, active = well fitted inhibition curve with a large enough effect; inconclusive = small, poorly fitted or top-dose-only effect; inactive = no such curve, though single readings can be large or run the other way.

SMILES | HP1b chromo inh | JMJD2A Tudor | CtBP-E1A inh | BAZ2B inh | G9a inh | Six1-Eya2 blk
CC(Sc1nc(C(C)(C)C)cc(-c2ccccc2)c1C#N)C(=O)Nc1ccccc1 (configuration not stated) | ? | -1%[57.1 µM] | 8 | 8% | 7.9µM* | 5
CCOC(=O)C(=NCCCN(C)C)NNc1cc(C(F)(F)F)ccc1Cl | ? | 45µM* | -4 | -34% | 40µM* | 0
CCOC(=O)c1c(NS(=O)(=O)Cc2ccccc2)sc2c1CCCC2 | 25% | -19% | 8 | ? | ? | -1
CC(C)(C)NCCCCOc1ccc(F)cc1 | 29% | -6% | 4 | -6% | -16% | 1
CC(=O)c1ccc2c(c1)N(C)c1ccccc1S2 | 456% | 151%[57.1 µM] | 81 | 223% | 160%[59 µM] | 93
CN(CCCC(=O)O)c1ccc(N=Nc2ccc([N+](=O)[O-])cc2)cc1 | 11µM* | 22µM* | nt | nt | nt | ?
Cc1ccc(-c2c(CN3CCN(c4cc(C)ccc4C)CC3)csc2C)cc1 | 41% | ? | nt | ? | -47%[59 µM] | nt
O=C(NNC(=S)NC(=O)c1ccccc1)c1ccc(O)cc1 | 9% | -17% | -15 | 6% | 13µM* | -11
Cc1cccc(CN2CCC(C(N)=O)CC2)c1 | 25% | -15% | 10 | 9% | 28% | 1
COc1ncc2nc(-c3cn(C)c4ccccc34)c(=O)n(C)c2n1 | nt | nt | nt | nt | 2%[0.501 µM] | nt
O=C(Nc1cccc(Cl)c1Cl)c1cc(S(=O)(=O)N2CCCc3ccccc32)ccc1F | 51% | 6% | nt | 6% | 20%[59 µM] | nt
CCOc1ccccc1NC(=O)Cn1c(=O)oc2cc(S(=O)(=O)NCc3ccccc3)ccc21 | 20% | -4% | nt | -1% | 7%[59 µM] | nt
COc1ccc2[nH]c(C(=O)O)c(CCNC(C)=O)c2c1 | 37% | -17% | 5 | -2% | 6% | 1
COCCNC(=O)/C(C#N)=C/c1cc(Br)c(O)c(OC)c1 | 1% | -9% | 0 | -12% | 14µM* | 4
CCOC(=O)c1c(NC(=O)c2cc(-c3cccc(Cl)c3)on2)sc(C(C)=O)c1C | 71µM* | -12% | nt | 1% | 14µM* | nt
Cc1ccc(CNC(=O)C2CCC(=O)N(CC3CCCCC3)C2)o1 (configuration not stated) | 4% | -17% | 2 | -17% | 45µM* | 5
CCOc1ccc(Nc2c3ccccc3nc3ccccc23)cc1 | ? | -28%[11.4 µM] | ? | 35µM* | 32µM* | -29
CCC(=O)NC(NC(=S)Nc1ccccc1Br)C(Cl)(Cl)Cl (configuration not stated) | 25% | -6% | 5 | 1% | -8%[59 µM] | 2
Cc1ccc(SCCOCCN2CCc3ccccc3C2)cc1 | ? | 40µM* | nt | -37% | ? | 3
c1ccc2c(c1)nc(-c1ccncc1)n2CCNc1nc(CN2CCCCC2)cs1 | 38% | -9% | 6 | -36% | 50µM* | 3
CCc1cccc(OCC(=O)Nc2ccc(S(=O)(=O)N3CCCC3)cc2)c1 | 38% | -5% | -4 | 0% | 40% | -3
Cc1ccc(S(=O)(=O)NNC(=O)C2CCN(Cc3ccccc3)CC2)cc1 | 43% | 79µM* | 2 | -5% | 21%[59 µM] | 2
O=C(Nc1cc(Cl)ccc1O)c1cc2nc(-c3ccc4c(c3)OCO4)cc(C(F)(F)F)n2n1 | 19% | -8% | nt | -8% | -8%[59 µM] | nt
O=C(CCC(=O)Nc1ccc(F)cc1)N/N=C/c1ccc(O)cc1O | 52% | -15% | ? | 2% | 4% | ?
CCOC(=O)Nc1sc(C)c(C)c1C(N)=O | 32% | 1% | -1 | 11% | 40µM* | 0
SMILES | HP1b chromo inh | JMJD2A Tudor | CtBP-E1A inh | BAZ2B inh | G9a inh | Six1-Eya2 blk
COc1ccc(C2=NOC(C(=O)Nc3ccc4c(c3)OCO4)C2)cc1OC (configuration not stated) | 17% | -26% | 0 | nt | 50µM* | -4
CCOc1ccc(NCc2cc3cc(OC)ccc3[nH]c2=O)cc1 | -4% | ? | -20 | -27% | ? | 5
CC(C)(C)c1ccc(C(=O)NNC(=S)NC(=O)c2cccnc2)cc1 | -14% | -26% | -1 | 4% | 10µM* | 0
N#Cc1c(=O)c2nc(NCc3ccccc3)ncc2n2ccccc12 | 43% | 50µM* | ? | ? | -21%[12.7 µM] | -66*
O=C(O)C1=NN(c2ccccc2)C(=O)C1 | ? | 56µM* | 3 | ? | 50µM* | -4
COCCn1c(CN2CCc3ccccc3C2)nc2c1c(=O)n(C)c(=O)n2C | 33% | -2% | 3 | -5% | nt | -5
CCOC(=O)Nc1ccc2c(c1)C(=NNC(N)=S)c1ccccc1-2 | 4% | ? | -65* | nt | nt | -79*
C/C(=N\NC(=O)c1nnn(-c2nonc2N)c1CN(C)c1ccccc1)c1ccccn1 | 35% | 22µM* | nt | 8.9µM* | 49%[59 µM] | -91*
Cc1ccc(NC(=S)c2ccc3ccccc3n2)c(C)c1 | 11µM* | ? | -14 | 13µM* | 8.9µM* | -11
N#Cc1ccccc1NC(=O)Cn1cnc2onc(-c3cccc(F)c3)c2c1=O | 23%[57 µM] | -19% | nt | 6% | 4%[59 µM] | nt
Cc1ccc(S(=O)(=O)c2c(N)n(Cc3ccco3)c3nc4ccccc4nc23)cc1C | 23% | -16% | 1 | -26% | ? | 4
S=c1[nH]nc(-c2ccccc2Cl)n1CC1CCCO1 (configuration not stated) | 29% | 40µM* | 0 | -30% | 5µM* | 6
COc1cc(CNC2CCCCCC2)cc(OC)c1OC | 24% | 10µM* | 5 | ? | 18µM* | 1
COc1ccc(CN2C(=O)c3cccnc3C2=O)cc1S(=O)(=O)NCc1ccc(C)cc1 | 52% | -14% | nt | 79µM* | -24% | 4
CCOc1cc(CNC(=O)C(NS(=O)(=O)c2cccs2)C(C)C)cc(OCC)c1OCC (configuration not stated) | -8% | -25% | nt | -12% | 5%[59 µM] | nt
Cc1cc(C)c(NC(=O)CSc2ccc(-c3sc(-c4ccccc4)nc3C)nn2)c(C)c1 | 9% | -17% | nt | -4% | 3%[59 µM] | nt
Cc1ccc(N(Cc2cccs2)C(=O)c2ccccc2[N+](=O)[O-])cc1 | 4% | -25% | nt | -37% | -33%[59 µM] | nt
O=C(C1CCCN(Cc2ccc([N+](=O)[O-])cc2)C1)N1CCCCC1 (configuration not stated) | ? | 25µM* | nt | 56µM* | 28µM* | -7
Cc1ccccc1NC(=S)N(CCc1c(C)[nH]c2ccc(F)cc12)Cc1cccnc1 | -7% | ? | nt | nt | 56µM* | -10
